Molecules are shown by their SMILES. About 65 (0.1%) of roughly 45,000 compounds were called active. The list comes from a sample in which actives are over-represented; it also holds similar structures and randomly drawn compounds. A number with no mark means an inactive call. The call rests on the fitted dose curve; in most records, active means well fitted activation curve with a large enough effect; inconclusive means small, poorly fitted or top-dose-only effect; inactive means no such curve, though single readings can be large or run the other way.

The results in this text go back to PubChem BioAssay AID1159614 (National Center for Advancing Translational Sciences (NCATS), 2016).
Potency means the concentration at half of the fitted maximal effect.

In the assay the target is Galactocerebrosidase (Homo sapiens) (UniProt P54803). Kind of assay: A Novel Cell-Based Assay to Identify Small Molecules for B -Galactocerebrosidase. Further: nearly all actives have a fitted effect of over 65% in size. On activation: 0% is about no effect. The following applies: 145M-Twi-hGALC-G270D cells (Twitcher mouse brain line with human GALC G270D), HMU-beta-Gal fluorescence, 48 h; series mostly up to 57.5 µM; activation: at the top concentration. From the text: Lysosomal storage diseases (LSDs) are caused by genetic mutations in genes encoding proteins important for normal lysosomal function. Globoid cell leukodystrophy (GLD), mostly known as Krabbe disease, is a prototype of the neurological LSDs caused by deficiency of beta-galactocerebrosidase (GALC). In brain specimens of GLD patients, psychosine levels are substantially elevated. At elevated concentrations, psychosine becomes cytotoxic to neuronal cells, particularly to oligodendrocytes (OLG), neural cells responsible for myelin formation. Therefore, the biochemical disturbances in GLD are manifested by different degrees of brain demyelination resulting in a broad spectrum of neurological manifestations. Most of the FDA-approved therapies are based on enzyme replacement therapeutic (ERT) agents, which treat non-neurological symptoms of Gaucher disease, Fabry disease, few mucopolysaccharidoses and Pompe disease. Unfortunately, in GLD, a primarily neurological LSD, ERT agents, as large molecular weight molecules unable to cross the blood-brain barrier, which makes this an inefficacious therapeutic approach. In GLD, increasing the residual GALC activity just above the critical threshold (~10% of wild type enzymatic activity), the cytotoxic levels of psychosine will be reduced, avoiding the OLGs apoptosis and the subsequent demyelination process. This will translate in disease stabilization and amelioration of GLD patient symptoms.
Chain of Galactocerebrosidase (Homo sapiens) (P54803 whole entry G286D): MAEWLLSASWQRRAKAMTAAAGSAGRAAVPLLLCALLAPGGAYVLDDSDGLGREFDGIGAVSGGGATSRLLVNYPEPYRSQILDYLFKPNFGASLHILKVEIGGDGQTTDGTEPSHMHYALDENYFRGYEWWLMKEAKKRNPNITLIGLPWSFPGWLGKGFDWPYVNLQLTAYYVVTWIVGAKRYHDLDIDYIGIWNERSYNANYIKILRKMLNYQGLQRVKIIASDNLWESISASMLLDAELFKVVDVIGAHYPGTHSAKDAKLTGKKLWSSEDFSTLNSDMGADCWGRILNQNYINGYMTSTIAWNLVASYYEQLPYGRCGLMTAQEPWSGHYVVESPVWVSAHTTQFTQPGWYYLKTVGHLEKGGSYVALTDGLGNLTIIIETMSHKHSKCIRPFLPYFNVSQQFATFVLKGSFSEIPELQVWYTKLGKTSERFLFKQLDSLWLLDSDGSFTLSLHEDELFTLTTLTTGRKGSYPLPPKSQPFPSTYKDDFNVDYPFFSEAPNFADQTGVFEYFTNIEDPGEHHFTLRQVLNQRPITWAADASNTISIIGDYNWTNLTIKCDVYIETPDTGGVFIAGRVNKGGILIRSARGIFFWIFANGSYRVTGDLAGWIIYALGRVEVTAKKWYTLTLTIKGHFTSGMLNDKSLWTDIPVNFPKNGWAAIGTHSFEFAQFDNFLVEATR
A cell-based assay in 1,536-well plate format was developed to implement a quantitative high-throughput screening (qHTS) assay using GLD-disease relevant cells to identify small molecules that produce enhancements of the residual enzymatic activity levels of mutants GALC found and prevalent in GLD patients. Compounds that are active may therefore have some therapeutic application for GLD. After the treatment of live cells for a determined period, using a fluorescent GALC specific substrate, the mutant residual GALC activity is measured. This cell-based qTHS assay was used to screen part of the MLPCN library for small molecule able to increase the mutant GALC enzymatic activity. In this assay, increased fluorescent signal corresponds to enhanced levels of mutant GALC residual enzymatic activity. Activation is the desired outcome for this assay.
NIH Chemical Genomics Center [NCGC]
NIH Molecular Libraries Probe Centers Network [MLPCN]
Assay Submitter (PI): Gustavo Maegawa MD,PhD, University of Florida, Gainesville, FL
2)#Two cell lines were established for the assay: 145M-Twi-hGALC-G270D (brain-derived Twitcher cell line stably expressing human GALC-G270D) and 145M-Twi-hGALC-WT (same 145M-Twi stably expressing human GALC wild type). The Twitcher is the murine C57B/6 model for GLD with naturally occurring homozygous nonsense GALC mutation. The 145M-Twi cell line was established at Maegawa lab (Ribbens J et al 2014).
a.#Media: DMEM/F12 (1:1) with 10% fetal bovine-serum (FBS) with penicillin/streptomycin (PS-1X - 100 I.U./mL of penicillin+100 ug/mL of streptomycin).
b.#The 6-Hexadecanoylamino-4-methylumbelliferyl-b-D-galactoside (HMU-B-gal) substrate was prepared as per Wiederschain et al 1992. Using 20-mL borosilicate tubes, 2.20 mg of HMU-b-Gal was added in each tube to prepare substrate-film with a final air-nitrogen stream evaporation to remove all diluent solvents.
c.#The HMUb-Gal substrate buffer consists of 0.2 M Na2HPO4 (sodium phosphate dibasic)/ 0.1 M Citric Acid with the pH adjusted to 5.2 using HCl. Sodium Azide at 0.02% and Sodium Taurocholate (NaTC) at 1 mg/mL were added to this substrate buffer.
d.#The HMU-b-Gal stopping buffer consist of 0.5 M NaHCO3 (sodium bicarbonate) /0.5 M Na2CO3 (sodium carbonate). […] Triton X-100 at 0.25% was added.
4)#Preparation of HMU-b-Gal substrate tubes
Adding 18.6 mL of the HMUb-Gal substrate buffer to each 20-mL tube (2.20 mg of HMU-b-Gal) will reach a concentration of 0.2 mM. Vortex well the tube until the solution is fully homogenized (clear cloudy solution). […]
In the case of `CCc1ccc(NC(=O)CCCc2nnc3n(CCCOC)c(=O)c4sccc4n23)cc1`, the “activation” value was -9.86%.
`CCOC(=O)c1ccc(NC(=O)CCn2cnnn2)cc1`: the “activation” value is -12.4%.
With `COC(=O)/C=C(/C)N`, the “activation” value was -6.02%.
As for `CCOc1ccc(CCNC(=O)CN(c2ccc(C)cc2)S(=O)(=O)N(C)C)cc1OCC`, the “activation” value is -3.15%.
On the same count and under the same terms, the result for `Cc1ccc(Cc2nc3ccccc3nc2SCC(=O)Nc2cccc(C(F)(F)F)c2)cc1` reads -14.6%; that for `COc1ccc(C2C(=O)N(C3CCCCC3)CC(=O)N2Cc2ccccc2Cl)cc1OC` (centres undefined), -7.68%; that for `O=C(O)c1c(CNCc2cccc(F)c2)c2ccccc2n1Cc1ccccc1`, -5.18%.
Regarding `COc1ccc(-c2ccc(=O)n(CC(=O)Nc3ccc(Br)cc3F)n2)cc1`, the “activation” value is -6%.
As to `COc1ccc(OCC(=O)Nc2cccc(C(=O)OCc3cc(=O)n4nc(C)sc4n3)c2)cc1`, the “activation” value is 0.413%.
In the case of `COc1ccc(S(=O)(=O)c2cn(C)c3cc(N4CCCCC4)c(F)cc3c2=O)cc1`, the “activation” value was -9.33%.
For the compound `COc1ccc(CNC(=O)CC2Oc3ccc(C)cc3NC2=O)cc1` (centres undefined), the “activation” value is -16.9%.
For `COc1ccc(CNC(=O)CSc2n[nH]c(-c3ccc(F)cc3)n2)cc1`, the “activation” value was 3.05%.
Take `COc1cc(NC(=O)CCn2nc(C)cc2C)cc(OC)c1OC`: the “activation” value was 0.94%.
For the compound `O=C(Nc1cccc(Cl)c1)c1csnn1`, the “activation” value was -15.8%.
As to `COc1cc(Cl)c(C)cc1Nc1nnc(-n2nc(C)cc2C)c2ccccc12`, the “activation” value was -10.6%.
Regarding `COc1cccc(C(=O)NC(=O)Nc2ccc(-c3cc(C(F)(F)F)nn3-c3ccccc3)cc2)c1`, the “activation” value was 1.48%.
In the case of `COc1ccc(Cl)cc1NC(=O)C(C)Sc1nc2c(c(=O)[nH]1)CCCC2` (centres undefined), the “activation” value is 5.09%.
`Cc1ccc(C)c(NC(=O)C2CCCN(S(=O)(=O)c3cn(C)cn3)C2)c1` (centres undefined): the “activation” value is 2.62%.
Take `CCOC(=O)c1ccccc1NC(=O)c1sc2nc(-c3ccc(F)cc3)cn2c1C`: the “activation” value is -13.4%.
Take `Fc1ccccc1Oc1ncnc2c1oc1ccccc12`: the “activation” value was -10.2%.
As to `Cc1ccc(C(=O)Nc2ccc(OCc3cc(=O)n4c5c(sc4n3)CCCC5)cc2)cc1`, the “activation” value is -12.7%.
As to `Cc1ccc2c(c1)-c1c(cnn1CC(=O)Nc1ccccc1C#N)CO2`, the “activation” value was -5.88%.
`Cn1nnc2c(N3CCN(c4ccccc4)CC3)ncnc21`: the “activation” value is -18.9%.
Consider `Cc1c(C(=O)N2CCCC2)oc2c1-c1nn(CC(=O)NCc3ccc(OC(C)C)cc3)cc1CC2`, for which the “activation” value was -10.3%.
In the case of `COc1ccc(-c2c(C)nn3c(N4CCC(C(=O)NCCC(C)C)CC4)cc(C)nc23)cc1OC`, the “activation” value is -9.96%.
As for `COc1ccccc1-c1nnc(SCC(N)=O)o1`, the “activation” value was -6.59%.
Consider `CCc1nc2ccc(C(=O)N3CCN(c4cc(Cl)ccc4C)CC3)cc2nc1CC`, for which the “activation” value is -15.1%.
For `COc1ccc(-c2cc(-c3ccc(F)cc3)nc3c2COc2ccccc2-3)cc1`, the “activation” value was -7.39%.
For the compound `CCOC(=O)c1c(S(=O)(=O)N2CCC(C(=O)NCc3ccccc3OC)CC2)c(C)n(C)c1C`, the “activation” value was -15.9%.
With `Cc1cccc(Cn2c(=O)n(CCC(=O)NCCc3ccc(Cl)cc3)c(=O)c3sccc32)c1`, the “activation” value was -0.804%.
In the case of `CCN(CC)c1nn2c(=O)c(C(=O)NCCc3ccccc3)cnc2s1`, the “activation” value is -13%.
For `CCc1cnc2c(c1SCC(=O)c1ccccc1)c(=O)n(C)c(=O)n2C`, the “activation” value is -5.57%.
For `O=C(NCCCO)c1nn(-c2ccc(Cl)cc2)nc1CO`, the “activation” value was -10.5%.
Take `COc1ccc(C2Sc3ccccc3NC3=C2C(=O)c2ccccc23)c(OC)c1OC` (centres undefined): the “activation” value is -16.7%.
Take `Cc1cccc(C(=O)Nc2ccc(S(=O)(=O)N3CCCCC3c3cccnc3)cc2)c1` (centres undefined): the “activation” value was 3.79%.
The same measure, in the same setting: the result for `O=[N+]([O-])c1cc(-c2nc(-c3ccccc3)no2)ccc1NCc1ccco1` reads -6.22%.
For `CC(C)(C)OC(=O)N1CCC(c2c(C(=O)Nc3ccc4c(c3)OCO4)cnn2-c2ccccc2)CC1`, the “activation” value is -3.46%.
The same measure, in the same setting: as for `CCc1ccc(N2C(=O)CN(S(=O)(=O)CC)CC2(C)C(=O)NC2CCCCC2)cc1` (centres undefined), the figure is 0.64%.
On to `CCCCN(CC)C(=O)c1c[nH]c2ccc(S(=O)(=O)Nc3cccc(OC)c3)cc2c1=O`, for which the “activation” value was -12.1%.
On to `Cc1ccccc1NC(=O)CN1C(=O)C(C)(C)c2ccccc21`, for which the “activation” value is -12%.
For the compound `Cc1ccc(C)c(Cn2c(CCCNC(=O)C3CCCCC3)nc3ccccc32)c1`, the “activation” value was -11.7%.
The same measure, in the same setting: the result for `COc1ccccc1N1CCN(c2ncnc3onc(-c4cccc(Cl)c4)c23)CC1` reads -9.65%; that for `CC(C)C(=O)Nc1nc2c(s1)CC(C(C)(C)C)CC2` (centres undefined), -11%.
Regarding `Cc1ccccc1CSc1nc(-c2ccccc2)nc2c1Cc1c(CO)cnc(C)c1O2`, the “activation” value is -9.17%.
For the compound `COc1ccc(-c2c(C)c3ccc(O)c(CN4CCCC4)c3oc2=O)cc1OC`, the Potency is 39.8 µM (active).
Regarding `Cc1ccc(O)c(NC(=O)c2cc(-c3ccc(F)cc3)no2)c1`, the “activation” value was -4.86%.
Take `CCc1ccc(-n2nc(C)c3c(C)cc(=O)n(CC(=O)Nc4ccc(F)cc4C)c32)cc1`: the “activation” value is -3.14%.
For the compound `COc1ccccc1/C=C/c1nc(C#N)c(NC(C)c2ccccc2)o1` (centres undefined), the “activation” value was -13.4%.
Still for that read-out and setting: as for `COc1cc(C(=O)NCCS(=O)(=O)N2CCN(c3ccccc3)CC2)cc(OC)c1OC`, the figure is -8.87%.
